Reference: PubChem BioAssay (Tox21)
Where “and” joins values, the source holds several entries; their conditions need not be identical. Equal values may be shown once. Unmarked numbers belong to inactive results. Results filed as inconclusive are left out. Entries that show only a call come without a potency. Calls of active or inactive are those of the source. Unless noted, calls follow the shape of the dose curve; as a rule, active = well fitted curve in the direction sought with a large enough effect in the repeat runs; inconclusive = weak or mixed curves; inactive = no such curve, though single readings can be large; an effect the other way counts as inactive or inconclusive.

Tests used:
[1] = Caspase-3/7 induction in HepG2 cells by small molecules, qHTS assay (AID 1346978); also: nearly all actives have a fitted effect of over 15% in size; also: potency is read from the fitted curve at half-maximal effect
Summary of the method: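 Wild-type HepG2 cells (2,000/well) were settled 5 h at 37 C, 5% CO2, then exposed to compounds in DMSO for 17 h. Caspase-3/7 activity was read by luminescence 30 min after adding Caspase-Glo 3/7 reagent at room temperature.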

[2] = Caspase-3/7 induction in CHO-K1 cells by small molecules, qHTS cell viability counter screen (AID 1346979); also: nearly all actives have a fitted effect of over 35% in size; also: potency is read from the fitted curve at half-maximal effect
Summary of the method: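 Following a 5hr settling period, CHO-K1 cells at 1,500 per well received DMSO-dissolved compounds. Cell viability was quantified 16hr later by CellTiter-Fluor fluorescence, measured after 1hr with reagent at 37C.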

[3] = Caspase-3/7 induction in CHO-K1 cells by small molecules, qHTS assay (AID 1346980); also: nearly all actives have a fitted effect of over 15% in size; also: potency is read from the fitted curve at half-maximal effect
Summary of the method: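 Wild-type cells were seeded at 1,500 per well and settled 5 hr at 37 C, 5% CO2, then exposed to DMSO-dissolved compounds for 17 hr. Caspase-Glo 3/7 reagent was added, and luminescence was read after 30min at room temperature.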

[4] = target: Nuclear receptor subfamily 1 group I member 2 (Homo sapiens) (UniProt O75469); assay: Human pregnane X receptor (PXR) small molecule agonists, qHTS assay (AID 1346982); also: nearly all actives have a fitted effect of over 35% in size; also: potency is read from the fitted curve at half-maximal effect
Nuclear receptor subfamily 1 group I member 2 (Homo sapiens), sequence (O75469 whole entry, looked up): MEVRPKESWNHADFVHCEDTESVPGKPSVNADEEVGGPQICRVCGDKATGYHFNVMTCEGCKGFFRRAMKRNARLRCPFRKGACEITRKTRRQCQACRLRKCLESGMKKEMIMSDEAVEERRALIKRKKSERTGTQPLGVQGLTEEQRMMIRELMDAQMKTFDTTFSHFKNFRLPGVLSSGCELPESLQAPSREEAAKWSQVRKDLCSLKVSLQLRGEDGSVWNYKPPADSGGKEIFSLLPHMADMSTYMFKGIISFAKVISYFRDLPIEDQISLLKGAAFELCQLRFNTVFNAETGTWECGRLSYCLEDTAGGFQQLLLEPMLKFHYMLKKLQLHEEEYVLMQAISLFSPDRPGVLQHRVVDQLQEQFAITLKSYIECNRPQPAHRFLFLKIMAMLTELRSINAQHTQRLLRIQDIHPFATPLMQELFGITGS
Summary of the method: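 We seeded PXR-Luc HepG2 cells in assay medium containing 5% charcoal-stripped FBS, added compounds 5 hr later, incubated 24 hr, and read luminescence with ONE-Glo reagent.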

[5] = target: Acetylcholinesterase (Homo sapiens) (UniProt P22303); assay: Acetylcholinesterase (AChE) small molecule antagonists: colormetric cell-based qHTS assay (AID 1347395; calls by dose curve; also: nearly all actives have a fitted effect of over 30% in size)
Acetylcholinesterase (Homo sapiens), sequence (P22303 whole entry, looked up): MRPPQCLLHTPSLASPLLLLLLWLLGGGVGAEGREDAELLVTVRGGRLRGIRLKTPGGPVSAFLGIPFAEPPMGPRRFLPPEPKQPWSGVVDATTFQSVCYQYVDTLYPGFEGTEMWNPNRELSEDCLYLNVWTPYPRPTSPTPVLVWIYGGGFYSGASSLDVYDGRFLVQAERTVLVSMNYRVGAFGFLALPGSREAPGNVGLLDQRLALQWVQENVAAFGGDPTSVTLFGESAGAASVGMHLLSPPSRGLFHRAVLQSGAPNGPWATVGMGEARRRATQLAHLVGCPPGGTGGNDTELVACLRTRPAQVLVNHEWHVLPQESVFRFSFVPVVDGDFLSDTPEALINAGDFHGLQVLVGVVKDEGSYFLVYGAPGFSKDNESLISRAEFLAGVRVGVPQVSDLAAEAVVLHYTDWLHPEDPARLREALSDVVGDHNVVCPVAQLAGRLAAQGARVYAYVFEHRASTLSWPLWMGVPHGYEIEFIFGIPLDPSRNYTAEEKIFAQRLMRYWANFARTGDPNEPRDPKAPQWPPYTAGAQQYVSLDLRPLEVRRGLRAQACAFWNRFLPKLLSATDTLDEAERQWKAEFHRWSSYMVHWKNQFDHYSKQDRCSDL
Summary of the method: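 After overnight attachment at 37 C, SH-SY5Y cells get 30 min compound exposure; detection cocktail (acetylthiocholine, DTNB) then incubates 90 min at 37 C, and absorbance reflects AChE-generated thiocholine.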

[6] = target: Acetylcholinesterase (Homo sapiens) (UniProt P22303); assay: Acetylcholinesterase (AChE) small molecule antagonists: enzyme-based qHTS assay (AID 1347397; calls by dose curve; also: nearly all actives have a fitted effect of over 55% in size; also: potency is read from the fitted curve at half-maximal effect); conditions: Potency: AChE enzyme activity inhibition
Summary of the method: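 Human recombinant acetylcholinesterase; substrate acetylthiocholine; thiocholine quantified with DTNB (colorimetric). Compound preincubation 30 min RT; reaction 10 min RT.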

[7] = target: Nuclear receptor subfamily 1 group I member 2 (Rattus norvegicus) (UniProt Q9R1A7); assay: Rat pregnane X receptor (rPXR) activation by small molecules, qHTS assay (AID 1346983); conditions: rPXR luciferase reporter cells, One-Glo luminescence, 24 h; max activation: hits give high values; also: nearly all actives have a fitted effect of over 20% in size
Nuclear receptor subfamily 1 group I member 2 (Rattus norvegicus), sequence (Q9R1A7 whole entry, looked up): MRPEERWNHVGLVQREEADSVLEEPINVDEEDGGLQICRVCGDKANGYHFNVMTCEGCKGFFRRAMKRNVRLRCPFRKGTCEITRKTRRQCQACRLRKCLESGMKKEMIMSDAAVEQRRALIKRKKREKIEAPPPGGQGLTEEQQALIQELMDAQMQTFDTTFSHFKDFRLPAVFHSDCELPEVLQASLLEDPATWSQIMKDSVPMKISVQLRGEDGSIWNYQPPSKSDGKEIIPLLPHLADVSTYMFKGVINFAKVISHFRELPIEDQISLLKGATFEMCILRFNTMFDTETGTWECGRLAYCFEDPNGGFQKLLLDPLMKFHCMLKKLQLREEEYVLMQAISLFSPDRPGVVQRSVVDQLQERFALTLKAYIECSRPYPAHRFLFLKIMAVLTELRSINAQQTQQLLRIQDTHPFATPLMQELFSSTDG
Summary of the method: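 Cell-based rPXR luciferase reporter assay, 2,000 cells per well, rested 5hr at 37 C before compound addition in DMSO, then 24 hr at 37 C. One-Glo reagent was added and luminescence read after 30 min at room temperature.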

[8] = target: Nuclear receptor subfamily 1 group I member 2 (Homo sapiens) (UniProt O75469); assay: CYP3A4 induction through human pregnane X receptor (PXR) by small molecules, qHTS assay (AID 1346984); also: nearly all actives have a fitted effect of over 40% in size
Summary of the method: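 qHTS, concentration-response format: HepG2 DPX-2 line, PXR/CYP3A4-luc. Exposure 24 h, 37C. Substrate Luciferin-IPA 3uM final, 3 h. Detection One-Glo, 30 min RT.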

[9] = Caspase-3/7 induction in HepG2 cells by small molecules, qHTS cell viability counter screen (AID 1346981); also: nearly all actives have a fitted effect of over 30% in size; also: potency is read from the fitted curve at half-maximal effect
Summary of the method: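 Multiplexed with the caspase-3/7 assay: HepG2 cells, 16 hr compound treatment, CellTiter-Fluor viability detection by fluorescence.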

[10] = target: Nuclear receptor subfamily 1 group I member 2 (Homo sapiens) (UniProt O75469); assay: Human pregnane X receptor (PXR) activation by small molecules, qHTS assay (AID 1346985); also: potency is read from the fitted curve at half-maximal effect; nearly all actives have a fitted effect of over 40% in size
Summary of the method: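 DPX-2 cells (HepG2 co-transfected with a PXR response element and a CYP3A4-promoter luciferase construct) were seeded at 2,000 per well, rested 5 hr at 37C, then exposed to DMSO-dissolved compounds for 24 hr. Activation was read as luciferase luminescence.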

Row | Compound | Potency [1] | Potency [2] | Potency [3] | Potency [4] | Potency [5] | Potency [6] | max activation [7] | Potency [8] | Potency [9] | Potency [10]
1 | CN(C)S(=O)(=O)N(SC(F)(Cl)Cl)c1ccccc1 | inactive | 7.7 µM (active) | inactive | inactive | inactive | – | – | – | – | –
2 | CC(C)CCCCCOC(=O)c1ccccc1C(=O)OCCCCCC(C)C | inactive | 60.4 µM (active) | inactive | 48 µM (active) | inactive | inactive | – | – | – | –
3 | Clc1ccc(CSC(Cn2ccnc2)c2ccc(Cl)cc2Cl)cc1 (centres undefined) | inactive | 18.8 µM (active) | inactive | 9.44 µM (active) | inactive | – | 11.4% | inactive | – | –
4 | C[C@]12CC[C@H](O)C[C@H]1CC[C@@H]1[C@@H]2C[C@@H](O)[C@]2(C)[C@@H](C3=CC(=O)OC3)CC[C@]12O | inactive | inactive | inactive | 2.17 µM (active) | inactive | inactive | – | – | – | –
5 | O=CC(Br)(Br)Br | inactive | 19.3 µM (active) | inactive | – | inactive | inactive | – | – | 54.3 µM (active) | –
6 | O=S(=O)(c1ccc(Cl)cc1)c1ccc(Cl)cc1 | inactive | 41.1 µM (active) | inactive | 22 µM (active) | inactive | inactive | – | – | – | –
7 | Cc1cc(C(F)(C(F)(F)F)C(F)(F)F)ccc1NC(=O)c1cccc(I)c1C(=O)NC(C)(C)CS(C)(=O)=O | inactive | inactive | inactive | 13.8 µM (active) | inactive | inactive | – | – | – | –
8 | N#C/C=C/c1ccccc1 | inactive | inactive | inactive | inactive | inactive | inactive | – | – | inactive | –
9 | [Cl][Sb]([Cl])[Cl] | inactive | 54.5 µM (active) | inactive | 27.3 µM (active) | inactive | inactive | – | – | – | –
10 | Oc1ccc(C(=C(Cl)Cl)c2ccc(O)cc2)cc1 | inactive | 61 µM (active) | inactive | 61 µM (active) | inactive | – | – | – | – | –
11 | CCC(C)(C)C(=O)OC1=C(c2ccc(Cl)cc2Cl)C(=O)OC12CCCCC2 | inactive | inactive | inactive | – | inactive | inactive | – | – | inactive | –
12 | Oc1cc(Cl)c(Cl)c(Cl)c1 | inactive | 65 µM (active) | inactive | 29.1 µM (active) | inactive | inactive | – | – | – | –
13 | CCCCCCCCCCCCCCCCCCn1cc[n+](C)c1 | inactive | 4.3 µM (active) | inactive | inactive | – | 28.1 µM (active) | – | – | 68.2 µM (active) | –
14 | O=C(O)c1cc[c]([Hg][Cl])cc1 | inactive | 24.3 µM (active) | inactive | 21.7 µM (active) | inactive | inactive | – | – | – | –
15 | c1ccc2c(c1)OCC(C1=NCCN1)O2 (centres undefined) | inactive | 23.7 µM (active) | inactive | 11.9 µM (active) | inactive | inactive | – | – | – | –
16 | Oc1ccc(C(c2ccc(O)cc2)(C(F)(F)F)C(F)(F)F)cc1 | inactive | 60.8 µM (active) and 68.6 µM (active) | inactive | 24.2 µM (active) and 27.3 µM (active) | inactive | inactive | – | – | – | –
17 | CCOCn1c(-c2ccc(Cl)cc2)c(C#N)c(Br)c1C(F)(F)F | inactive | 2.73 µM (active) | inactive | 1.37 µM (active) | inactive | inactive | – | – | – | –
18 | Nc1ccc(Sc2ccc(N)cc2)cc1 | inactive | inactive | inactive | 34.4 µM (active) | inactive | inactive | – | – | – | –
19 | Clc1ccc(CCC(Cn2ccnc2)Sc2c(Cl)cccc2Cl)cc1 (centres undefined) | inactive | 11.9 µM (active) | inactive | 4.22 µM (active) | inactive | – | – | inactive | – | 4.47 µM (active)
20 | c1ccc(Nc2ccc3ccccc3c2)cc1 | inactive | 54.5 µM (active) | inactive | 30.5 µM (active) and 21.7 µM (active) | inactive | inactive | – | – | – | –
21 | CCCN(CC)CC1COC2(CCC(C(C)(C)C)CC2)O1 (centres undefined) | inactive | inactive | inactive | inactive | inactive | inactive | – | – | inactive | –
22 | S=C(SSC(=S)N1CCCCC1)N1CCCCC1 | inactive | 1.88 µM (active) | inactive | 9.44 µM (active) | inactive | inactive | – | – | – | –
23 | CCCN(CCC)c1c([N+](=O)[O-])cc(S(N)(=O)=O)cc1[N+](=O)[O-] | 57.2 µM (active) | 50.1 µM (active) | 58.8 µM (active) | 3.67 µM (active) | – | inactive | – | – | 57.7 µM (active) | –
24 | CCOC(=O)OC1=C(c2cc(C)ccc2C)C(=O)NC12CCC(OC)CC2 (centres undefined) | inactive | inactive | inactive | – | inactive | inactive | – | – | inactive | –
25 | Nc1ccc(Cl)cc1C(=O)c1ccccc1 | inactive | 61.1 µM (active) | inactive | 61.1 µM (active) | inactive | inactive | – | – | – | –
26 | CC(=O)Nc1ccc2c(c1)Cc1ccccc1-2 | inactive | inactive | inactive | 24.7 µM (active) | inactive | inactive | – | – | inactive | –
